Source: paper PMC5540273 (PLoS ONE, 2017)

Assays:
Conditions in all cases: concentration: 1 μM, replicates: in singlicate; n = 1
LYN = test system: LYN
LZK = test system: T1, LZK
T1 construct: gene MAP3K13

MAK = test system: MAK
MAP3K15 = test system: MAP3K15
MAP3K1 = test system: MAP3K1
MAP3K2 = test system: MAP3K2
MAP3K3 = test system: MAP3K3
MAP3K4 = test system: MAP3K4
MAP4K2 = test system: MAP4K2
MAP4K3 = test system: MAP4K3
MAP4K4 = test system: MAP4K4
MAP4K5 = test system: MAP4K5
MAPKAPK2 = test system: MAPKAPK2
MAPKAPK5 = test system: MAPKAPK5
MARK1 = test system: MARK1
MARK2 = test system: MARK2
MARK3 = test system: MARK3
MARK4 = test system: MARK4
MAST1 = test system: MAST1
MEK1 = test system: T2, MEK1
T2 construct: gene MAP2K1
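Further: KINOMEscan kinase panel screen.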

Row | Compound | %Inh (LYN) | %Inh (LZK) | %Inh (MAK) | %Inh (MAP3K15) | %Inh (MAP3K1) | %Inh (MAP3K2) | %Inh (MAP3K3) | %Inh (MAP3K4) | %Inh (MAP4K2) | %Inh (MAP4K3) | %Inh (MAP4K4) | %Inh (MAP4K5) | %Inh (MAPKAPK2) | %Inh (MAPKAPK5) | %Inh (MARK1) | %Inh (MARK2) | %Inh (MARK3) | %Inh (MARK4) | %Inh (MAST1) | %Inh (MEK1)
1 | COc1ccc(C2=C(Nc3cccc(C(=O)O)c3)C(=O)NC2=O)cc1 [SB-390765] | 21% | 52% | 36% | 15% | 18% | 12% | 7% | 9% | 32% | 2% | 0% | 0% | 0% | 20% | 3% | 8% | 0% | 0% | 30% | 13%
2 | COc1cccc(-c2cc(-c3c[nH]nc3-c3ccccn3)ccn2)c1 [GW680338] | 26% | 28% | 100% | 0% | 15% | 0% | 0% | 15% | 8% | 0% | 40% | 1% | 0% | 1% | 0% | 12% | 0% | 0% | 0% | 16%
3 | NC(=O)c1nnc2ccccc2c1N | 5% | 0% | 23% | 30% | 28% | 31% | 34% | 15% | 20% | 4% | 12% | 11% | 0% | 0% | 12% | 0% | 0% | 19% | 1% | 40%
4 | O=C1NC(=O)C(N2CCc3ccccc32)=C1c1ccccc1Cl [SB-373598] | 17% | 0% | 9% | 9% | 23% | 4% | 4% | 29% | 21% | 1% | 26% | 24% | 33% | 8% | 9% | 10% | 0% | 17% | 0% | 13%
5 | Cl.c1ccc(-c2n[nH]cc2-c2ccnc(-c3ccc(CN4CCOCC4)cc3)c2)nc1 [GW776245] | 6% | 0% | 0% | 0% | 0% | 18% | 17% | 9% | 0% | 0% | 0% | 0% | 13% | 0% | 0% | 6% | 1% | 28% | 0% | 14%
6 | Cl.Oc1ccc(-c2nc(-c3ccccc3)[nH]c2-c2ccncc2)cc1 [SB-428218] | 33% | 47% | 18% | 0% | 0% | 0% | 0% | 7% | 0% | 0% | 0% | 0% | 13% | 0% | 0% | 0% | 0% | 0% | 0% | 0%
7 | O=C(Nc1ccc2c(c1)OCO2)NC1CCN(c2ccnc(Nc3ccc(F)cc3)n2)C1 (stereo not drawn) [GSK1379724] | 0% | 0% | 0% | 0% | 11% | 6% | 0% | 40% | 0% | 0% | 8% | 0% | 5% | 0% | 0% | 0% | 0% | 0% | 0% | 0%
8 | Nc1ncnc2[nH]c(-c3ccccc3)nc12 [AH5015] | 7% | 0% | 0% | 0% | 16% | 0% | 0% | 0% | 0% | 0% | 4% | 0% | 12% | 0% | 0% | 0% | 0% | 0% | 0% | 0%
9 | Cc1cc(NCC(c2ccccc2)c2ccccc2)nc(NCc2ccc(C(F)(F)F)cc2)n1 [GW497681] | 0% | 11% | 17% | 0% | 0% | 0% | 0% | 22% | 0% | 0% | 0% | 0% | 0% | 0% | 0% | 0% | 0% | 0% | 0% | 0%
10 | COC(=O)c1c(-c2ccccc2)c2cc(OC)ccc2c(=O)n1Cc1ccccc1 | 32% | 0% | 33% | 0% | 24% | 0% | 11% | 12% | 0% | 0% | 0% | 0% | 10% | 0% | 19% | 21% | 0% | 22% | 20% | 0%
11 | COc1ccc(Nc2nccc(-c3cccc(NC(=O)c4cc5cc(F)ccc5[nH]4)c3)n2)cc1 [GSK1229782] | 0% | 33% | 36% | 0% | 5% | 38% | 0% | 21% | 0% | 0% | 22% | 7% | 0% | 0% | 9% | 19% | 0% | 21% | 20% | 0%
12 | Cn1ccc2ncnc(Oc3ccc(NC(=O)Nc4ccccc4)cc3)c21 | 6% | 9% | 6% | 0% | 0% | 0% | 11% | 10% | 0% | 18% | 0% | 0% | 0% | 0% | 11% | 0% | 50% | 10% | 18% | 0%
13 | Cc1cccc(-c2nc(Nc3ccncc3)c3ccccc3n2)n1 [GW855857] | 0% | 0% | 0% | 0% | 0% | 0% | 0% | 16% | 0% | 0% | 0% | 0% | 0% | 0% | 0% | 0% | 32% | 25% | 50% | 0%
14 | COc1cc2ncn(-c3cc(OCC4CCCO4)c(C(N)=O)s3)c2cc1OC (stereo not drawn) [GSK204607] | 0% | 0% | 9% | 0% | 50% | 0% | 0% | 0% | 0% | 70% | 6% | 4% | 0% | 0% | 0% | 0% | 0% | 0% | 2% | 24%
15 | Cn1ccc2ncnc(Oc3cccc(C(=O)Nc4ccccc4)c3)c21 | 9% | 0% | 8% | 0% | 0% | 11% | 0% | 0% | 2% | 15% | 8% | 0% | 0% | 12% | 13% | 0% | 0% | 6% | 35% | 1%
16 | O=C(Nc1ccccc1)Nc1cccc(Oc2ccc3nccn3n2)c1 | 0% | 0% | 27% | 0% | 0% | 0% | 0% | 4% | 0% | 9% | 0% | 0% | 0% | 0% | 2% | 39% | 0% | 9% | 0% | 0%
17 | COc1ccccc1CNC(=O)c1cc(C(=O)c2ccccc2C)c[nH]1 [GSK364507] | 0% | 0% | 7% | 3% | 6% | 15% | 0% | 32% | 0% | 0% | 6% | 0% | 26% | 0% | 89% | 0% | 0% | 50% | 0% | 0%
18 | Fc1cccc(COc2nnc(-c3ccc4c(c3)CCO4)o2)c1 | 6% | 14% | 0% | 17% | 17% | 0% | 0% | 0% | 0% | 2% | 0% | 0% | 0% | 11% | 14% | 24% | 0% | 24% | 21% | 5%
19 | O=S(=O)(c1ccc(-c2ccnc3[nH]ccc23)cc1)N1CCCC1 [GSK846226] | 0% | 0% | 24% | 0% | 14% | 7% | 0% | 0% | 0% | 0% | 0% | 0% | 0% | 0% | 0% | 8% | 0% | 0% | 0% | 24%
20 | Cl.NC(=O)c1cccc(Nc2nccc(Nc3ccc(Oc4cccc(Cl)c4)c(Cl)c3)n2)c1 [GW659008] | 29% | 19% | 9% | 0% | 3% | 0% | 0% | 33% | 0% | 0% | 18% | 33% | 8% | 0% | 13% | 0% | 0% | 24% | 5% | 0%
21 | CCn1c(-c2cccnc2O)nc2cnccc21 [SB-736715] | 0% | 11% | 13% | 0% | 0% | 0% | 0% | 0% | 0% | 0% | 0% | 0% | 16% | 0% | 0% | 15% | 0% | 0% | 13% | 0%
